High-throughput results from PubChem.
An excerpt weighted towards active compounds, which were near 3% of everything screened.
SKOV3 invasion = Primary qHTS assay for Inhibitors of ovarian cancer metastasis using an organotypic tumor microenvironment (TME) model; SKOV3ip1-GFP adhesion/invasion on 3D omental model, fluorescence; Potency, µM (top dose mostly 45.8 µM), for the others: at the top dose activity change, negative = inhibition, usual class: inhibitors; 46,000 compounds, 0.1% hits; AID 1963576, 2024;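 note: plate controls were DMSO wells for no effect and tomatine positive control wells for full effect; nearly all actives have a fitted effect of over 65% in size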
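Primary human omental fibroblast/mesothelial 3D culture pre-formed 48 h. SKOV3ip1-GFP cells added with compounds (0.36-46 umol/L), incubated 2 h RT/16 h 37 C, fixed; GFP cells quantified at 488/509 nm.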
PMP22 txn prim = Cell-based coincidence reporter assay to measure PMP22 gene transcription in S16 Pmp22-F2sN cells - Primary screen. 43,000 compounds, 2% hits. S16 Pmp22-F2sN Schwann cells, FLuc/NLuc coincidence luminescence, 24 h. Potency, µM (top dose mostly 57.5 µM), for inactives: top-dose activity change, negative = inhibition, most hits filed as inhibitors. AID 1508649, 2021; active = clear falling dose curves in both reporters; inconclusive = both reporters move, but less clearly or upward; inactive = either reporter flat; the % is the NLuc reporter signal
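Reporter cells (S16 Pmp22-F2sN, 500–1,000 per well) exposed to compounds for 24 h, 37C, 5% CO2; lysis with FLuc read after 10 min, then Stop&Glo and NLuc read after 10 min.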
S16 F2sN tox = Cell viability qHTS assay in S16 Pmp22-F2sN cells | Potency, µM (titrated, usually from 57.5 µM), for the others: at the highest dose activity change, negative = cytotoxicity, most hits filed as cytotoxic | AID 1508642, 2021 | 43,000 compounds, 0.48% hits | S16 Pmp22-F2sN Schwann cells viability, CellTiter-Glo, 24 h; note: nearly all actives have a fitted effect of over 65% in size
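Viability was measured by CellTiter-Glo luminescence (15 min, room temperature). This followed 24 h at 37 °C of compound exposure (23 nL pin transfer) in S16 Pmp22-F2sN Schwann cells, 500-1,000 per well.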
mTORC1 inh = Acumen qHTS Assay for Inhibitors of the mTORC1 Signaling Pathway in MEF (Tsc2-/-, p53-/-) Cells: Sytravon; Tsc2-/- p53-/- MEF, phospho-rpS6 immunofluorescence/PI, 24 h; Potency, µM (titrated, usually from 38.3 µM), inactives show at the top dose activity change, negative = inhibition, hits mostly inhibitors; 44,000 compounds, 0.78% hits;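 note: plate controls were DMSO for no effect and rapamycin for full effect; nearly all actives have a fitted effect of over 50% in size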
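Tsc2-/-, p53-/- MEFs (empty-vector stable line) in DMEM + 10% FBS were treated with compounds 24 h at 37 degree Celsius, fixed, and immunostained for phospho-rpS6 (Alexa-488) with propidium iodide counterstain. Laser-scanning cytometry gave % positive cells, normalized against 7.5 nM rapamycin and DMSO.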
p53null 32C tox = qHTS Screen for Compounds that Selectively Target Cancer Cells with p53 Mutations: Cytotoxicity of p53 Null Cells at the Permissive Temperature; H1299-neo p53 null cells, ATP luminescence, 24 h, 32C; Potency, µM (doses to about 46.1 µM), for the others: at the highest dose activity change, negative = cytotoxicity, usual class: cytotoxic; 55,000 compounds, 0.62% hits; AID 903, 2007;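 note: 0% = DMSO only and -100% = full killing by 100 µM tamoxifen; nearly all actives have a fitted effect of over 55% in size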
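H1299-neo (p53 null) cells, 600/well, treated 24 h at 32C with compound up to 46 uM; ATPlite luminescence viability, normalized to DMSO and 100 uM tamoxifen; AC50 by Hill fit.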
p53null 39C tox = qHTS Screen for Compounds that Selectively Target Cancer Cells with p53 Mutations: Cytotoxicity of p53 Null Cells at the Nonpermissive Temperature; Potency, µM (top dose mostly 46.1 µM), without a hit: at the highest dose activity, negative = cell killing, usual class: cytotoxic; 55,000 compounds, 0.97% hits; H1299 p53-null (neo) cells, 39C, ATPlite viability, 24 h; AID 904, 2007;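 note: 0% = DMSO only and -100% = full killing by 100 µM tamoxifen; nearly all actives have a fitted effect of over 50% in size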
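ATP-luminescence viability readout (ATPlite, 20 min RT) after 24 hr compound treatment at 39C of H1299-neo or H1299-p53A138V cells; titration up to 46 uM; normalized to DMSO and 100 uM tamoxifen; Hill-fit AC50.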
* = called active by the depositor; i = inactive; ? = inconclusive; · = no result shown. Unless noted, calls come from the whole dose curve; as a rule, active = well fitted curve in the direction sought with a large enough effect; inconclusive = small, poorly fitted or top-dose-only effect, or another doubt; inactive = no such curve, though single readings can be large; an effect the other way counts as inactive or inconclusive. Unless noted, % is set by controls: 0 for no effect and ±100 for the full control effect; potency is the fitted concentration of half-maximal effect.

SMILES	SKOV3 invasion	PMP22 txn prim	S16 F2sN tox	mTORC1 inh	p53null 32C tox	p53null 39C tox
COc1ccc(NS(=O)(=O)c2cc(Br)cc3c2N(C(=O)C2CC2)CC3)cc1OC	-0.4%	13.9µM*	-14.3%	?	-19.6%	13.0%
Cc1ccc(C)c(N2CCN(C(=O)c3cccc(-n4c(C)nc5cccnc54)c3)CC2)c1	-1.9%	?	?	-8.4%	3.3%	0.2%
Cc1ccc(S(=O)(=O)C(CNS(=O)(=O)c2cc(F)ccc2F)c2cccs2)cc1 (stereo unspecified)	-4.8%	?	20µM*	-0.1%	5.3%	?
CCS(=O)(=O)c1ncc(Cl)c(C(=O)Nc2ccc(S(=O)(=O)N(C)c3ccccc3)cc2)n1	-12.2%	1µM*	4.47µM*	0.414µM*	35.7%	?
CCCOc1ccc(C(=O)Nc2ccc(NC(=O)c3ccccc3)c(C)c2)cc1	-6.7%	?	-0.8%	13.1µM*	-3.3%	-10.6%
Cc1cccc(Nc2nnc(-c3ccc(C)c(S(=O)(=O)N4CCN(C)CC4)c3)c3ccccc23)c1	-2.4%	?	-18.6%	?	20.0%	10µM*
CCC(=O)O[C@]1(C(=O)CO)CC[C@H]2[C@@H]3CCC4=CC(=O)CC[C@]4(C)[C@@H]3CC[C@@]21C	-15.5%	·	·	·	·	·
COc1ccc(OC)c(C2CC(=O)c3c([nH]c(C(=O)OCc4ccc(C)cc4)c3C)C2)c1 (stereo unspecified)	i	-15.6%	?	6.56µM*	19.5%	0.6%
CC(C)(C)c1ccc(OCC(=O)NCC2(N3CCOCC3)CCCCC2)cc1	i	?	?	?	?	?
COC(=O)c1ccc(Nc2nc(-c3ccc(C)cc3)nc3ccccc23)cc1	26.9%	-30.9%	2.0%	-5.8%	?	15.8µM*
Cc1ccc(-c2noc(CSc3nnc(C)n3-c3ccc(F)cc3)n2)cc1	i	-25.5%	-9.1%	-6.1%	-6.7%	-11.3%
O=c1[nH]nc(OCCCc2ccc(Cl)cc2)c(NCc2cccnc2)c1Br	-3.1%	·	·	·	·	·
CNC(=O)c1cc(Oc2ccc(NC(=O)Nc3ccc(Cl)c(C(F)(F)F)c3)c(F)c2)ccn1	-25.9%	·	·	·	·	·
CN(C)CCN(Cc1ccco1)C(=O)c1oc2ccccc2c1NC(=O)c1cccc(F)c1	?	?	?	?	5.4%	12.6µM*
CC1(C)Cc2c(-c3ccccc3)c(-c3ccc(Cl)cc3)c(CC(=O)O)n2C1	-0.7%	·	·	·	·	·
Cn1cc(C(=O)O)c(=O)c2cc(S(=O)(=O)N3CCOCC3)ccc21	-5.6%	?	14.1µM*	-0.4%	-4.1%	4.4%
O=C(NCCc1ccccc1Cl)c1ccc(Cn2c(=O)c3cccn3c3cccnc32)cc1	?	?	0.7%	4.5%	?	10µM*
Cc1cccc(NS(=O)(=O)c2ccc3[nH]c4c(c3c2)CCCCCC4)c1	-12.7%	?	?	13.1µM*	65.0%	-9.2%
CCCOc1cccc(C(=O)Nc2cccc(NC(=O)c3ccc(Cl)cc3Cl)c2)c1	-6.8%	-9.7%	?	9.8%	-3.8%	-3.8%
Cc1ccc(O)c(-c2n[nH]c3c2C(c2ccccc2F)N(Cc2ccco2)C3=O)c1 (stereo unspecified)	12.6µM*	?	?	-3.3%	60.2%	8.0%
CC(=O)Nc1ccc(NC(=O)c2nc(SCc3ccccc3C)ncc2Cl)cc1	-8.6%	?	6.0%	-6.1%	-9.7%	-5.9%
Cc1ccc2nc(/C(C#N)=C/c3ccc(-c4ccc(F)cc4F)o3)[nH]c2c1	-11.2%	-37.7%	-2.1%	-7.5%	-16.1%	7.94µM*
C#Cc1cccc(Nc2ncnc3cc(OCCOC)c(OCCO)cc23)c1	4.5%	·	·	·	·	·
CCc1ccc(NC(=O)N2CCN(c3nnc(C)c4c(C)n(-c5ccc(Cl)cc5)nc34)CC2)cc1	-1.5%	?	-26.4%	-14.6%	?	20µM*
Cc1cccc(-c2nnc(SCC(=O)Nc3ccc(C)c(C)c3)o2)c1	1.8%	-25.5%	0.2%	-10.0%	-10.4%	-6.5%
SMILES	SKOV3 invasion	PMP22 txn prim	S16 F2sN tox	mTORC1 inh	p53null 32C tox	p53null 39C tox
Cc1ccc(CN(Cc2ccco2)C(=O)COc2ccc(C)c(C)c2)cc1	i	-88.5%	-8.4%	-12.2%	5.0%	0.2%
Cc1c(C(=O)OCc2ccccc2)[nH]c2c1C(=O)CC(c1ccc(Cl)cc1)C2 (stereo unspecified)	i	?	-26.7%	?	-3.7%	-1.6%
CCOc1cc2ncc(C#N)c(Nc3ccc(F)c(Cl)c3)c2cc1NC(=O)C=CCN(C)C	-2.3%	·	·	·	·	·
COc1ccc(-n2nc3c(N4CCC(C(=O)NCc5cccc(F)c5)CC4)nnc(C)c3c2C)cc1	-25.0%	?	?	-1.2%	-12.0%	3.16µM*
COC(=O)c1c(SCC(=O)Nc2cccc(C(F)(F)F)c2)[nH]c2ccccc2c1=O	i	-61.4%	?	-0.9%	?	3.16µM*
CC(C)n1cnc2c(NCCCCCCNC(=O)OC(C)(C)C)nc(NCCO)nc21	-2.4%	·	·	·	·	·
O=C(O)CSCC(=O)NC1CCSC1=O (stereo unspecified)	16.6%	·	·	·	·	·
COc1cc(C(=O)Nc2sc3c(c2C#N)CCCC3)c(Br)c(OC)c1OC	-9.2%	13.4µM*	?	7.4%	21.0%	6.8%
CCCCN(C)CCNC(=O)c1cc(-c2ccc(Cl)s2)nc2ccccc12	i	?	?	?	8.2%	12.6µM*
CC(C)c1ccc(-c2noc(SCC(=O)N3CCCCC3)n2)cc1	2.2%	?	-6.4%	3.2%	12.6µM*	?
O=C(NC1CCCCC1)c1ccc(Cn2c(SCc3ccccc3F)nc3cccnc32)cc1	-9.9%	-35.5%	?	1.1%	-26.7%	-27.8%
COc1ccc(Cc2ccc(NC(N)=O)cc2)cc1-c1cccc(Cl)c1	2.9%	·	·	·	·	·
